Source: PubChem BioAssay (NCATS)
Records with an inconclusive call do not appear. Activity calls are given as the source filed them. The call rests on the fitted dose curve; in most records, active means well fitted activation curve with a large enough effect; inconclusive means small, poorly fitted or top-dose-only effect; inactive means no such curve, though single readings can be large or run the other way.

biological target: Rap guanine nucleotide exchange factor 4 (Homo sapiens) (UniProt Q8WZA2); test: Confirmatory qHTS for agonist of cAMP-regulated guanine nucleotide exchange factor 4 (EPAC2) (AID 1645884); settings: EPAC2 GEF activity, Rap1B-BODIPY-GDP fluorescence; series mostly up to 154 µM;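 further: nucleotide exchange releases bodipy-GDP from Rap1 and this lowers its fluorescence; nearly all actives have a fitted effect of over 65% in size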
On the % scale 0 is the no-effect control and ±100 the full control effect.

Chain of Rap guanine nucleotide exchange factor 4 (Homo sapiens) (Q8WZA2 whole entry, looked up): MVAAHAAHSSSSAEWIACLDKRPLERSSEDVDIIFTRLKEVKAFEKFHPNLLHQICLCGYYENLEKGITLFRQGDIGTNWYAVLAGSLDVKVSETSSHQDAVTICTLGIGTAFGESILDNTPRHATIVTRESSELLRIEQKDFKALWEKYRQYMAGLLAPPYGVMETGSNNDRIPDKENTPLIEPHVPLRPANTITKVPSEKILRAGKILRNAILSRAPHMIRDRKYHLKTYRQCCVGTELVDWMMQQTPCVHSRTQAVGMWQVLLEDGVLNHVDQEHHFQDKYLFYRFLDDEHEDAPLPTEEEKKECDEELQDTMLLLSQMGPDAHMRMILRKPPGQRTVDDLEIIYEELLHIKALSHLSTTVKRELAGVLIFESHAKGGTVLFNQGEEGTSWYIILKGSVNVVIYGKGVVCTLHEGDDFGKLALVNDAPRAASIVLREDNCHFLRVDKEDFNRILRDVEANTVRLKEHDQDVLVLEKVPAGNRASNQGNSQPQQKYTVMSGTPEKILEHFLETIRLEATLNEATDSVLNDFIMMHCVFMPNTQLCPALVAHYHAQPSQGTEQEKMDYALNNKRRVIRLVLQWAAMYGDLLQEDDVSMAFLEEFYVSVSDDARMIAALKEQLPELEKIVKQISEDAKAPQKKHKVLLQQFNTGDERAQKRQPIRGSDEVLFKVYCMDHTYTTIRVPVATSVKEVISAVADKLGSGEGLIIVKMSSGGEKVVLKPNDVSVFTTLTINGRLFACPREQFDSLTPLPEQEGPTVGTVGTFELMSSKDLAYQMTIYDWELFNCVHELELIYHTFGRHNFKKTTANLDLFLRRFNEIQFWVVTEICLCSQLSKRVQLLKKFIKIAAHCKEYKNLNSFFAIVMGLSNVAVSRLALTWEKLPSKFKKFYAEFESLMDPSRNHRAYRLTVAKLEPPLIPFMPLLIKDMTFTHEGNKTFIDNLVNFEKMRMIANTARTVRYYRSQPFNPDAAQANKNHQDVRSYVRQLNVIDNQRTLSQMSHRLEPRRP

activation, inactive:
COc1cc(C2CC(=O)Oc3cc(C)c(Br)c(C)c32)cc(OC)c1OC (stereo not drawn) 16.3% [at 17.1 µM, percent relative to cAMP agonist control]
CC(C)(C)NC(=O)COC(=O)c1c2c(nc3ccccc13)CCC2 2.28% [at 17.1 µM, percent relative to cAMP agonist control]
COc1ccc2oc(=O)c(-c3nnc(NCc4ccco4)s3)cc2c1 7.34% [at 17.1 µM, percent relative to cAMP agonist control]
COC(=O)C1(C)CC1(c1ccccc1)c1ccccc1 (stereo not drawn) 12.4% [at 17.1 µM, percent relative to cAMP agonist control]

Potency, inactive:
O=C(NCCc1ccccc1)c1ccc(Cn2c(SCc3cccc(F)c3)nc3cccnc32)cc1
Nc1ccccc1C(=O)NNc1c2ccccc2nc2ccccc12
COC(=O)c1ccc2c(=O)n(CCCCCC(=O)N3CCN(c4cc(C)ccc4C)CC3)c(=O)[nH]c2c1
O=C1CS(=O)(=O)N(Cc2cccc(F)c2)c2ccc(Br)cc21
O=C1C=C(NS(=O)(=O)c2ccccc2)C(=O)c2ccccc21
O=C(CSc1ccc(-c2ccco2)nn1)c1cccc([N+](=O)[O-])c1
O=C(NNC(=O)c1ccccc1F)c1cccc(-n2cccc2)c1
O=C(COc1ccccc1-c1ccccc1)NCc1ccco1
c1cc(-c2cc3nc(NC4CCCCC4)ccn3n2)ccc1OCCN1CCOCC1
